Measurements: ChEMBL document CHEMBL1157539, “Thousands of chemical starting points for antimalarial lead identification” (Nature, 2010)

Tests used:
Assay type in all cases: functional
Plasmodium falciparum [1] = test: GSK_TCMDC: Inhibition of Plasmodium falciparum 3D7 in whole red blood cells, using parasite LDH activity as an index of growth. Test compounds present at 2uM
Plasmodium falciparum [2] = test: GSK_TCMDC: Inhibition of Plasmodium falciparum Dd2 in whole red blood cells, using parasite LDH activity as an index of growth. Test compounds present at 2uM
HepG2 = test: GSK_TCMDC: Percent inhibition of human HepG2 cell line. Test compounds present at 10uM.

Compound	Inhibition (Plasmodium falciparum [1])	Inhibition (Plasmodium falciparum [2])	Inhibition (HepG2)
CCNc1cc(C)nc(Nc2ccc(NS(=O)(=O)c3cc(OC)ccc3OC)cc2)n1	100%	36%	56%
O=C(NC1CC1)c1cnc(N2CCC(COc3cccc(F)c3)CC2)c(Cl)c1	89%	87%	1%
COc1ccc2nccc([C@@H](O)CN3CCC(NCc4ccc5c(n4)NC(=O)CS5)C(F)C3)c2c1.Cl (some centres undefined)	89%	88%	5%
Cc1cc(O)c(-c2cccc(Oc3ccc(Cl)cc3)c2)c(C)n1	96%	95%	0%
Br.N=C(N)Nc1nc(-c2cccc(NC(=O)C(F)(F)F)c2)cs1	94%	24%	0%
CC(C)C[C@H](NC(=O)OC(C)(C)C)C(=O)Nc1ccc(Cc2ccc(NC(=O)[C@H](CC(C)C)NC(=O)OC(C)(C)C)cc2)cc1	94%	88%	0%
CC(C)[C@H](NC(=O)c1ccc(O)c(-c2ccc(Cl)c(Cl)c2)c1)C(=O)NCCN1CCCCC1	99%	98%	0%
O=C1COC2(CN1C1CCN(Cc3ccc(O)c(Cl)c3)C1)c1ccccc1-c1ccccc12.O=CO (centres undefined)	93%	63%	5%
Cc1cc2cc(/C=C/C(=O)NC3CCC(CCN4CCc5ccc(C#N)cc5CC4)CC3)ccc2[nH]1.Cl (centres undefined)	85%	49%	6%
O=C(O)C(F)(F)F.O=S(=O)(NCCN1CCCC1)c1ccc(-c2ccc(CNCc3ccsc3)cc2)cc1	95%	36%	44%
CCN(CC)CCN(Cc1ccc(-c2ccc(C#N)cc2)cc1)C(=O)Cn1c(CCc2cccc(F)c2F)nc(=O)c2ccccc21.O=C(O)C(O)C(O)C(=O)O	100%	46%	31%
Cc1c(CNCCCNc2nc3ccccc3[nH]2)sc(C(F)F)c1Br.Cl	100%	5%	9%
COc1ccc(Cl)cc1NC(=O)C(C)Nc1ccc(-c2ccccc2)cc1 (centres undefined)	91%	89%	0%
Cc1cccc(C(=O)NC(NC(=S)Nc2cc(Cl)ccc2Cl)C(Cl)(Cl)Cl)c1 (centres undefined)	94%	61%	0%
Cc1cccc2nc(-c3cccc(-c4cccc(NC(=O)c5ccc(=O)[nH]n5)c4)c3)[nH]c12	100%	32%	10%
CC(C)(C)C(=O)Nc1ccc(N2CCN(C(c3ccccc3)c3ccccc3)CC2)c(Cl)c1	92%	94%	0%
O=C(Nc1ccc(F)c(C(F)(F)F)c1)N[C@H]1CCN(CCCCCNC(=O)C2CC2c2ccc(Cl)c(Cl)c2)C1 (some centres undefined)	90%	0%	46%
Cc1ccc(S(=O)(=O)NC2=NC(=N)N(OCc3ccc(Cl)c(Cl)c3)C(C)(C)N2)cc1	88%	0%	0%
COc1ccc(C=CC(=O)Nc2ccc(N3CCCC3)cc2)cc1.Cl	81%	9%	0%
Oc1c(Cl)cc(Nc2nccc(Nc3ccc(Oc4ccccc4)cc3)n2)cc1Cl	99%	26%	8%
O=C(Nc1ccc(-c2cccc(-c3nc4cc(C(F)(F)F)ccc4[nH]3)c2)cc1)c1cccnc1	100%	24%	74%
CN1CCCC(CN2CCN(Cc3cccc(-c4csc(-c5nc6ccccc6[nH]5)c4)c3)CC2)C1.O=C(O)C(F)(F)F (centres undefined)	100%	100%	65%
CCOc1ccc(-c2nc(NC(=O)Cc3cccc(OC)c3)sc2C)cc1	97%	28%	15%
CC(C)Nc1cc(C(=O)N[C@@H](Cc2ccccc2)[C@H](O)CNC2CCOCC2)c(F)c(N2CCCCS2(=O)=O)c1.O=CO	98%	98%	2%
Cc1c(N=O)cc(C(C)(C)C)c(O)c1C(=O)Nc1ccc([N+](=O)[O-])cc1Cl	100%	98%	72%
COc1cc2nccc(Nc3cc(C)cc(O)c3)c2cc1OC.Cl	97%	0%	0%
Cc1cccc2c3c([nH]c12)C1(CCN(Cc2ccccc2)CC1)NC(C(=O)NCc1ccccc1)C3 (centres undefined)	81%	8%	0%
C=CCOC(=O)N1CCC(CNCc2ccc(-c3cccc(-c4nc5cc(F)ccc5[nH]4)c3)cc2)C1.O=C(O)C(F)(F)F (centres undefined)	100%	99%	26%
